Assay outcomes (PubChem)
This is a sample that favours compounds with a hit; in the whole collection about 2.8% have one here.
Platelet DG rel – platelet dense granule release activity | human platelet-rich plasma, SFLLRN dense granule ATP release, luminescence | inhibition, %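 (compounds screened at 7.5 µM in platelet-rich plasma)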 | actives 0.22% (n = 300,000);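 active means mean replicate score, as percent of positive control, at or above 50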
SENP7 block – inhibitors of human SENP7 protease; recombinant SENP7, Z-RLRGG-aminoluciferin luminescence, 40 min; actives 1.5% (n = 330,000); AID 434973; Q9BQF6; inhibition, % at 5 µM;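 active means inhibition above about 50% at the single test dose, limit read from the data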;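 further: plate controls were DMSO with enzyme for no effect and no enzyme buffer wells for full effect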
SENP8 block-1 – SENP8 (human) protease inhibition; Q96LD8; recombinant SENP8, Nedd8 substrate fluorescence; inhibition, % at 20 µM; actives 0.64% (n = 360,000); in the data active means inhibition mostly above about 40%, no sharp cut-off; inactive means mostly below about 27%
SENP6 block – inhibitors of human SENP6 protease; Q9GZR1; Recombinant SENP6 catalytic domain, aminoluciferin luminescence; inhibition, % at 10 µM; actives 1.8% (n = 330,000);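 active means inhibition above about 50% at the single tested dose, limit read from the data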;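 further: plate controls were DMSO wells with enzyme for no effect and DMSO wells lacking enzyme for full effect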
Target sequence (Q9GZR1 628-1112 limits assumed): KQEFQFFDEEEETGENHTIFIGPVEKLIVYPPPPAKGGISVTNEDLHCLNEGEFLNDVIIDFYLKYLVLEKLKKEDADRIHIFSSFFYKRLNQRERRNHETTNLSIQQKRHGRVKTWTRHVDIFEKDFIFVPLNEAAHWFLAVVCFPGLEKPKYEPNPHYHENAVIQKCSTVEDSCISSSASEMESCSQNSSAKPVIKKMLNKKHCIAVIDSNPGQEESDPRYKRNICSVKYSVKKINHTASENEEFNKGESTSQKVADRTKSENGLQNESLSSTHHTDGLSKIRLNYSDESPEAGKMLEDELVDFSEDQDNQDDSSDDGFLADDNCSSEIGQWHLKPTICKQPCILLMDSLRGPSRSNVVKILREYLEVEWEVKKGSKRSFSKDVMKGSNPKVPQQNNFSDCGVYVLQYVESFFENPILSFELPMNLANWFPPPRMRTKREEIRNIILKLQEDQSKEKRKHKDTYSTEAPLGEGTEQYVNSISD
SENP8 block-2 – blocks the human protease SENP8 | Q96LD8 | purified SENP8, Z-RLRGG-aminoluciferin cleavage, luminescence | inhibition, % at 10 µM | actives 1.2% (n = 330,000); in the data active means inhibition above about 50%
HSP90 inh – blocks HSP90-mediated luciferase refolding in reticulocyte lysate. Rabbit reticulocyte lysate, luciferase refolding luminescence, 3 h. inhibition, % at 5.6 µM. actives 0.91% (n = 290,000);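 active means inhibition above the screen-wide mean plus 3 SD, computed separately per campaign, cut at about 16% in these data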;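 further: 0% = DMSO wells and 100% = 60 µM geldanamycin wells; inhibitors lower the luminescence because luciferase stays unfolded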
SENP8 inh conf – confirmation of human SENP8 protease inhibitors; shares compounds with SENP8 block-1; purified SENP8, Nedd8-AMC/pro-Nedd8 cleavage fluorescence, 30 min; inhibition, % at 25 µM; actives 15% (n = 1,400); AID 624319; in the data active means inhibition mostly above about 39%, no sharp cut-off; inactive means mostly below about 34%
Active calls of the source: *; . = no result shown.

SMILES | Platelet DG rel | SENP7 block | SENP8 block-1 | SENP6 block | SENP8 block-2 | HSP90 inh | SENP8 inh conf
CCOC(=O)c1nn(-c2ccccc2C)c(=O)c2c(N)scc12 | -3 | 1 | 47* | 46 | -4 | 2 | 41
CCCN1C=CC(=C/C=C(\C#N)C(=O)OCC)C=C1 | 3 | -20 | . | -14 | -13 | -3 | .
CN1CCN(C2=C(Cl)C(=O)N(C3CCCCC3)C2=O)CC1 | -2 | 5 | 41* | 7 | 5 | -3 | 5
C/C(=C1/C(=O)N(c2ccc([N+](=O)[O-])cc2)N=C1c1ccccc1)N(C)C | . | 9 | . | 14 | 13 | -4 | .
Cc1cc(NC(=O)CSc2nnc(C3COc4ccccc4O3)n2N)no1 (stereo not given) | -1 | 13 | 43* | -13 | -1 | -2 | 9
COCOc1cccc(CN2CCC2(C)C(=O)Nc2cc(OC)ccc2OC)c1 (stereo not given) | . | . | 5 | . | . | . | .
Cn1cnc2c(=O)[nH]cc([N+](=O)[O-])c21 | 0 | 12 | 84* | 9 | 4 | 1 | 59*
O=C(/C=C/c1cccs1)c1ccc([N+](=O)[O-])cc1 | 1 | -5 | 50* | -10 | -7 | 3 | 8
Cc1ccccc1OCC(=O)O/N=C(\N)Cc1cccs1 | 1 | -9 | 3 | -17 | -8 | -2 | .
CC(C(=O)NCCN1CCOCC1)(c1ccccc1)c1ccccc1 | -13 | 0 | 67* | -17 | -4 | -2 | 6
CC(C)(C)c1cc(=O)n(-c2ccccc2)[nH]1 | . | . | 87* | . | . | 2 | 27
CN(C)S(=O)(=O)c1ccc(C(=O)Nc2cc3c(cc2C(=O)O)OCCCO3)cc1 | 16 | -4 | -2 | -8 | -4 | -1 | .
Cc1cc(C[n+]2cc(Br)ccc2N)c2ncccc2c1 | 2 | 5 | 24 | -7 | -4 | 0 | .
COc1cc(C(=O)Nc2nc(C)c(Cc3ccc4c(c3)OCO4)s2)cc(OC)c1OC | -5 | -2 | -79 | 6 | 2 | -3 | .
COc1ccc2c(c1)CCCC21NC(=O)N(CC(=O)NCc2cccs2)C1=O (stereo not given) | . | -15 | 11 | -17 | -17 | . | .
C=CCNc1nc2c3ccccc3n(C(C)=O)c2s1 | -1 | 2 | 51* | 1 | -2 | 0 | 34
CC(=O)c1c(O)cc(O)c(C(C)=O)c1O | -3 | 2 | 45* | 1 | -2 | . | 20
COc1ccc(N(C(=O)c2ccco2)S(=O)(=O)c2cccc([N+](=O)[O-])c2)cc1 | -9 | -9 | 13 | 2 | -2 | 3 | .
CN(C)C=Nc1c(Br)cc(Br)c2nonc12 | 2 | 12 | 58* | 39 | 23 | 0 | 45*
COc1ccccc1N(CC(=O)NC1CCCC1)C(=O)c1csnn1 | 6 | 0 | 45* | 3 | 2 | -2 | 3
CC(=O)c1cccc(NC(=O)c2ccc3c(c2)OCO3)c1 | 9 | 17 | 17 | 12 | -15 | 0 | .
CN1N=C(C(=O)N2CCCC(N3CCN(c4ccc(F)cc4)CC3)C2)CCC1=O (stereo not given) | -10 | -5 | 9 | -11 | -2 | 0 | .
Cc1ccc(/C=N/Nc2nc(Cl)c(Cl)cc2Cl)s1 | 0 | 13 | -186 | 26 | 5 | -1 | .
COCCN1CC(C(=O)NCc2ncccc2C)CCC1=O (stereo not given) | 3 | -4 | 9 | 6 | 2 | 3 | .
CSCC[C@H](N)C(=O)N1CCC(C(=O)N[C@H](C(=O)NCc2ccccc2F)C(C)C)CC1 | 1 | -4 | 48* | -5 | -3 | -2 | -6
CCc1ccc2c(c1)c1nnc(NN)nc1n2CC | 0 | 0 | 72* | 7 | 6 | 1 | 11
O=C(c1ccccc1)[C@@H]1[C@@H](C(=O)c2ccc(F)cc2)[C@@]2(C(=O)Nc3ccccc32)[C@H]2c3ccccc3C=CN12 | 1 | 13 | 54* | 64* | 28 | 7 | 66*
COc1ccc(OC)c(S(=O)(=O)NCCCn2ccnc2)c1 | -2 | -3 | 13 | 0 | -8 | -3 | .
Cc1ccc(Cc2cnc(NC(=O)/C(C#N)=C/c3ccc(-c4ccccc4[N+](=O)[O-])o3)s2)cc1 | 0 | 8 | 47* | 16 | 7 | -1 | 18
